Consider 39 molecules from PubChem BioAssay (NCI).

Several values for one entry are separate records, joined by “and”; a condition that tells them apart may be missing. Equal values may be shown once. About 83,000 compounds went through this panel and 20% of them were active in at least one assay; those are over-represented in the sample as a whole.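 Results are percent growth after 48 hours of single-concentration exposure. 100 means growth as in untreated cells, lower positive values show inhibition; negative values down to -100 show cell death.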 Unmarked numbers belong to inactive results. Activity calls are given as the source filed them. How the source made its calls: active means growth percent below 10; inactive means the rest.

The test system of this assay is HL-60(TB) leukemia. As to the kind of experiment: NCI-60 one-dose screen, 48 h (100 = growth as untreated, 0 = no growth, -100 = all killed). The note with it: 10 µM unless noted.
Take `Cc1[nH]n(C(=O)c2ccncc2)c(=O)c1N=Nc1ccc(F)c(Cl)c1`: the growth was 36.5%. Next, `CC(=O)Nc1ccc(S(=O)(=O)N2C(=O)CCC2C(=O)Nc2ccccc2)cc1` (centres undefined): 25.1%; `COc1ccc2nc(NC(=O)CN3CCn4c(nnc4C(F)(F)F)C3)sc2c1`: 103%. For `COc1cccc(CNc2ncnc3c2ncn3C2OC(CO)C(O)C2O)c1O` (centres undefined), the growth is -47% (active).

In the case of `COc1ccc(CN2C(=O)/C(=C\c3cc(OC)c(OC)c(OC)c3)c3ccccc32)cc1`, the growth is -16.2% (active).

Turning to `O=C(NNC(=O)c1ccc(-n2cc(-c3ccccc3)nn2)cc1)Nc1ccccc1`, the growth was 95.4%. With `CCCc1c(C)c2sc(=O)[nH]c2[nH]c1=O`, the growth is 101%. The value for `O=C1NCCC12CCN(c1c(Cl)cncc1-c1ccc(O)cc1)CC2` was 102%; that for `COc1ccc(/C=C/C(=O)c2c(C)nc3ccccc3c2/C=C/c2ccccc2)c(OC)c1` was 66.7%; that for `COc1ccc(Nc2cc(Cl)ccc2C(=O)O)cn1` was 96.3%. Next, `NC(N)=NCCCCCNc1noc(Cc2c[nH]c3cc(Br)ccc23)n1`: 44.9%; `O=C(/C=C/C=C/c1ccc2c(c1)OCO2)N/N=C\c1ccc(O)cc1O`: -0.489% (active).

As for `COc1ccc(-c2nc3c(c(-c4ccccc4)nn3-c3ccccc3)c(-c3ccc(N4CCOCC4)cc3)c2C#N)cc1`, the growth was 101%. In the case of `C#Cc1ccccc1NC(=O)c1sc2nc3c(cc2c1N)CCCCC3`, the growth is 99.7%. Turning to `COc1cc(C(=O)N/N=C/c2cccc([N+](=O)[O-])c2)cc(OC)c1OC`, the growth was 41.3%. As to `Nc1nc2c(c3ncccc13)C(c1ccc(Cl)c(Cl)c1)Cc1ncccc1-2` (centres undefined), the growth is -7.14% (active). The value for `COc1c(Cl)cc(Cl)c2ccc(C=C3C(=O)NC(=S)NC3=O)nc12` was 102%; that for `COC(=O)CCCCCCN=Cc1c(O)c(O)c(C(C)C)c2cc(C)c(-c3c(C)cc4c(C(C)C)c(O)c(O)c(C=NCCCCCCC(=O)OC)c4c3O)c(O)c12` was 16.6%. Take `CCCCCCC(O)(c1ccc(F)cc1)C(CN1CCOCC1)c1ccccc1` (centres undefined): the growth was 30.8%. Take `COc1ccc(CNC(=O)COc2ccc(/C=N/Nc3nc4ccccc4s3)cc2)cc1`: the growth was 105%. Consider `CCNC(=O)c1ccc2c(c1)nc(-c1ccc(Cl)cc1)n2-c1cc(C(C)(C)C)[nH]n1`, for which the growth is 4.73% (active). Next, `COc1ccc(-c2nn(-c3cccc(NC(=O)c4ccc(Cl)c(Cl)c4)c3)cc2-c2ccncc2)cc1Cl`: 89.1%. The value for `Nc1nc(Nc2cc(Cl)cc(Cl)c2)nn1S(=O)(=O)c1ccc2ccccc2c1` was 88.6%; that for `O=C1N[C@H]2[C@H](CS[C@H]2CCCCC(=O)N(CCP(c2ccccc2)c2ccccc2)CCP(c2ccccc2)c2ccccc2)N1` was 72.8%; that for `N#Cc1cnc(NCCc2ccncc2)nc1-n1cnc2ccccc21` was 37.7%. As to `O=C(O)C1C2CC3C(OC(=O)C31)C2Br` (centres undefined), the growth is 97% and 103%. The value for `O=C(CCCCC(=O)N/N=C\c1ccccc1O)N/N=C\c1ccccc1O` was 4.44% (active); that for `S=c1ssnc1-c1ccccn1` was -43.5% (active); that for `COc1ccc(S(=O)(=O)ON=C2C=C(C)C(=O)C(C)=C2)cc1` was 43.7%. As for `CN1C(=O)N(C)C2C1NN=c1s/c(=C\c3cccnc3)c(=O)n12` (centres undefined), the growth is 82.7%. Next, `OB(O)c1cccc(-c2nc3ccc4[nH]ncc4c3c3c2CCCC3)c1F`: 32.1%; `N#C/C(=N\Nc1ccc(Cl)cc1)C(=O)C1CC1`: 62.8%. The value for `O=[N+]([O-])c1ccc(NS(=O)(=O)c2ccccc2)c2ccccc12` was 21.2%; that for `O=[N+]([O-])c1ccc2[nH]cc(-c3c4ccsc4cc4[nH]c5ccc([N+](=O)[O-])cc5c34)c2c1` was 8.08% (active); that for `c1ccc(Cc2nn3cc(-c4ccccc4)nc3s2)cc1` was 68%. The value for `O=c1[nH]cnc2c1ncn2C1OC(CO)C(O)C1O` (centres undefined) was 97.1% and 89.3% and 101%; that for `O=C1C(=O)N(CCCCn2cc(CO)nn2)c2ccccc21` was 91.9%; that for `COc1ccc(-c2nc(NC(=O)CS(=O)(=O)c3ccc(F)cc3)sc2C)cc1` was 51.6%. `CN1CCc2c(Sc3ccc(C(=O)NO)cc3)c3ccccc3n2C1`: the growth is 60.3%.
